From PubChem BioAssay
A number with no mark means an inactive call. Inconclusive results are not listed. Calls of active or inactive are those of the source.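 The calls were made as follows, unless noted: active = viability increase at or above a cutoff of the median across tested compounds plus 3 SD (cut at about 8.5% in these data, passing the limit was not always enough); inconclusive = some gains above the cutoff, reason not given; inactive = the rest.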

Assay: viability gain of MRP-1-high H69AR cells under doxorubicin, pilot screen, MRP-1 activator project, CellTiter-Glo, duplicate (AID 807);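 also: compound pretreatment 18-22 h then 72 h combined with doxorubicin; 0% = doxorubicin alone and 100% = vehicle without doxorubicin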
Conditions: H69AR viability with doxorubicin, CellTiter-Glo luminescence; at 10 µM; hits give high values
Work on `CS(=O)(=O)N(Cc1ccc(C(=O)NCc2ccco2)cc1)c1ccccc1` yielded a viability increase of -3.9%.
In the case of `COc1ccc(N(CC(=O)N2CCN(C)CC2)S(C)(=O)=O)cc1OC`, the viability increase is reported as -0.37%.
`Cc1ncc(CO)c2cc(S(=O)(=O)c3ccc(F)cc3)c(=O)oc12` showed a viability increase of -0.48%.
Compound `CCN(CC)c1ccc(/C=N/n2c(C)cc(C)cc2=O)cc1` has a viability increase of -0.57%.
`COc1ccc(C)cc1NC(=O)c1cc2c(CO)cnc(C)c2oc1=N` gave a viability increase of -0.06%.
Work on `Cc1cc(C)nc(SCC(=O)Nc2ccc(S(=O)(=O)Nc3onc(C)c3C)cc2)n1` yielded a viability increase of 0.95%.
Compound `CCCCOC(=O)c1ccc(NS(=O)(=O)c2cc(-c3nnnn3CC)ccc2OC)cc1` has a viability increase of -2.06%.
Work on `Cc1oc(-c2ccc(Cl)cc2)nc1CN1CCCC(C(=O)N2CCN(C(=O)c3ccco3)CC2)C1` (stereo not given) yielded a viability increase of -4.07%.
For `COc1ccc(NC(=O)N(Cc2ccc(C)cc2)Cc2ccccn2)c(OC)c1`, the viability increase was -1.9%.
Work on `O=C(O)c1ccc(NS(=O)(=O)c2cccc3cccnc23)cc1` yielded a viability increase of -0.56%.
Compound `Cc1c(C(=O)NCc2ccc3c(c2)OCO3)sc2nc(-c3ccc(F)cc3)cn12` has a viability increase of 0.84%.
`Nc1c(S(=O)(=O)c2ccccc2)c2nc3ccccc3nc2n1Cc1ccco1` gave a viability increase of -3.97%.
In the case of `CCN(CCNC(=O)CCCn1nc(C)n2c(cc3sccc32)c1=O)c1ccccc1`, the viability increase is reported as 1.17%.
For `Cc1ccc(N2CC(C(=O)Nc3cccc(F)c3)CC2=O)cc1` (stereo not given), the viability increase was 0.09%.
For `CCOc1ccc(NC(=O)CN2C(=O)COc3ccc(Cl)cc32)cc1`, the viability increase was 3.8%.
`CN1CCN(c2ccccc2NC(=O)C(Cc2ccccc2)n2cccc2)CC1` (stereo not given) gave a viability increase of -7.39%.
`CN1CCCc2cc3c(C(F)(F)F)cc(=O)oc3nc21` gave a viability increase of -1.33%.
Work on `O=C(Nc1nc(-c2ccccn2)cs1)C1COc2ccccc2O1` (stereo not given) yielded a viability increase of -0.68%.
Work on `Cc1cc(-c2nnc(-c3cc4ccccc4oc3=O)o2)c(C)n1-c1ccccc1` yielded a viability increase of -2.92%.
Compound `COc1cccc(-c2nc(CS(=O)CC(=O)NCc3ccc4c(c3)OCO4)c(C)o2)c1` (stereo not given) has a viability increase of 0.74%.
Compound `CCCCC(=O)OCCNC(=O)c1cc2ccccc2oc1=O` has a viability increase of -2.04%.
`CC(=O)Nc1ccc(S(=O)(=O)NCCc2cc3c(C)ccc(C)c3[nH]c2=O)cc1` gave a viability increase of -0.47%.
With `Fc1cc2nc(-c3ccncc3)[nH]c2cc1F` the viability increase was -1.54%.
In the case of `CCC(=O)NCCn1c(C)cc2ccccc21`, the viability increase is reported as -0.96%.
Work on `O=C(O)c1cccc(NS(=O)(=O)c2cccc3cccnc23)c1` yielded a viability increase of 0.96%.
In the case of `NC(=O)COc1ccc(=O)n(-c2ccccc2)n1`, the viability increase is reported as 0.84%.
`COc1cc2c(C(=O)NCc3ccccn3)cn(C)c(=O)c2cc1OC` showed a viability increase of -1.1%.
Work on `CCOc1ccc(N(CC(=O)NCc2ccccc2)S(C)(=O)=O)cc1` yielded a viability increase of -1.14%.
`COc1ccc(S(=O)(=O)Cc2ccc(C(=O)N3CCN(C4CCCCC4)CC3)o2)cc1` gave a viability increase of -2.58%.
Work on `CCn1c(CNC(=O)C23CC4CC(CC(C4)C2)C3)nnc1SCC(=O)Nc1nnc(C)s1` yielded a viability increase of 0.62%.
Work on `COc1ccc(N(CC(=O)NCc2ccco2)S(=O)(=O)c2c(C)nn(C)c2C)cc1` yielded a viability increase of -4.02%.
Work on `Cc1cccnc1NC(=O)c1c(O)c2ccccc2n(C)c1=O` yielded a viability increase of -3.77%.
In the case of `COc1ccc(C2OC(=O)CC2C(=O)N2CCN(c3cc(Cl)ccc3C)CC2)cc1OC` (stereo not given), the viability increase is reported as -2.26%.
Work on `CCc1cc2c(=O)c(-c3nc4ccccc4n3C)c(C(C)C)oc2c(CN2CCN(C)CC2)c1O` yielded a viability increase of -0.59%.
`CCCSc1nnc2c(n1)OC(c1cccn1C)N(C(C)=O)c1ccccc1-2` (stereo not given) showed a viability increase of -2.06%.
With `CC(NC(=O)CSc1ncnc2nc[nH]c12)c1ccccc1` (stereo not given) the viability increase was -0.99%.
In the case of `Cc1ccc(-n2nnc3c(=O)n(CC(=O)NCc4ccco4)cnc32)cc1`, the viability increase is reported as -4.35%.
With `O=C(c1oc(=O)c2ccccc2c1-c1ccccc1)N1CCC(O)CC1` the viability increase was -2.96%.
In the case of `CC(CCCC(C)(C)O)NCCO` (stereo not given), the viability increase is reported as 1.25%.
Work on `O=C(c1ccco1)N1CCN(c2nc3ccsc3c(=O)s2)CC1` yielded a viability increase of -3.19%.

Assay: growth suppression of beta-catenin knockout HCT116, pilot screen, human colon tumor cells (AID 823;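 active = cell viability at or below a set limit in both duplicate runs, the limit being the all-compound median minus 4 SD, cut at about 23% in these data, passing the limit was not always enough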;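 also: 0% = wells killed by 20 µM Hyamine and 100% = untreated DMSO cell wells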)
Conditions: CellTiter-Glo, 60 h, at 10 µM, hits give low values
In the case of `CS(=O)(=O)N(Cc1ccc(C(=O)NCc2ccco2)cc1)c1ccccc1`, the viability is reported as 94%.
Compound `COc1ccc(N(CC(=O)N2CCN(C)CC2)S(C)(=O)=O)cc1OC` has a viability of 90.8%.
With `Cc1ncc(CO)c2cc(S(=O)(=O)c3ccc(F)cc3)c(=O)oc12` the viability was 104%.
`CCN(CC)c1ccc(/C=N/n2c(C)cc(C)cc2=O)cc1` showed a viability of 105%.
`COc1ccc(C)cc1NC(=O)c1cc2c(CO)cnc(C)c2oc1=N` gave a viability of 97.5%.
`Cc1cc(C)nc(SCC(=O)Nc2ccc(S(=O)(=O)Nc3onc(C)c3C)cc2)n1` showed a viability of 109%.
In the case of `CCCCOC(=O)c1ccc(NS(=O)(=O)c2cc(-c3nnnn3CC)ccc2OC)cc1`, the viability is reported as 91.5%.
With `Cc1oc(-c2ccc(Cl)cc2)nc1CN1CCCC(C(=O)N2CCN(C(=O)c3ccco3)CC2)C1` (stereo not given) the viability was 33.8%.
`COc1ccc(NC(=O)N(Cc2ccc(C)cc2)Cc2ccccn2)c(OC)c1` gave a viability of 91%.
For `O=C(O)c1ccc(NS(=O)(=O)c2cccc3cccnc23)cc1`, the viability was 102%.
Compound `Cc1c(C(=O)NCc2ccc3c(c2)OCO3)sc2nc(-c3ccc(F)cc3)cn12` has a viability of 108%.
For `Nc1c(S(=O)(=O)c2ccccc2)c2nc3ccccc3nc2n1Cc1ccco1`, the viability was 78.8%.
With `CCN(CCNC(=O)CCCn1nc(C)n2c(cc3sccc32)c1=O)c1ccccc1` the viability was 97.2%.
Work on `Cc1ccc(N2CC(C(=O)Nc3cccc(F)c3)CC2=O)cc1` (stereo not given) yielded a viability of 90.6%.
For `CCOc1ccc(NC(=O)CN2C(=O)COc3ccc(Cl)cc32)cc1`, the viability was 97.4%.
`CN1CCN(c2ccccc2NC(=O)C(Cc2ccccc2)n2cccc2)CC1` (stereo not given) showed a viability of 55.6%.
`CN1CCCc2cc3c(C(F)(F)F)cc(=O)oc3nc21` showed a viability of 94.2%.
For `O=C(Nc1nc(-c2ccccn2)cs1)C1COc2ccccc2O1` (stereo not given), the viability was 10.3% (active).
With `Cc1cc(-c2nnc(-c3cc4ccccc4oc3=O)o2)c(C)n1-c1ccccc1` the viability was 79.7%.
Compound `COc1cccc(-c2nc(CS(=O)CC(=O)NCc3ccc4c(c3)OCO4)c(C)o2)c1` (stereo not given) has a viability of 97.2%.
Work on `CCCCC(=O)OCCNC(=O)c1cc2ccccc2oc1=O` yielded a viability of 92.3%.
Work on `CC(=O)Nc1ccc(S(=O)(=O)NCCc2cc3c(C)ccc(C)c3[nH]c2=O)cc1` yielded a viability of 98.2%.
`Fc1cc2nc(-c3ccncc3)[nH]c2cc1F` gave a viability of 109%.
Compound `CCC(=O)NCCn1c(C)cc2ccccc21` has a viability of 104%.
With `O=C(O)c1cccc(NS(=O)(=O)c2cccc3cccnc23)c1` the viability was 103%.
Compound `NC(=O)COc1ccc(=O)n(-c2ccccc2)n1` has a viability of 107%.
With `COc1cc2c(C(=O)NCc3ccccn3)cn(C)c(=O)c2cc1OC` the viability was 102%.
`CCOc1ccc(N(CC(=O)NCc2ccccc2)S(C)(=O)=O)cc1` gave a viability of 103%.
With `COc1ccc(S(=O)(=O)Cc2ccc(C(=O)N3CCN(C4CCCCC4)CC3)o2)cc1` the viability was 78.9%.
Work on `CCn1c(CNC(=O)C23CC4CC(CC(C4)C2)C3)nnc1SCC(=O)Nc1nnc(C)s1` yielded a viability of 96.7%.
Work on `COc1ccc(N(CC(=O)NCc2ccco2)S(=O)(=O)c2c(C)nn(C)c2C)cc1` yielded a viability of 89.8%.
For `Cc1cccnc1NC(=O)c1c(O)c2ccccc2n(C)c1=O`, the viability was 92%.
For `COc1ccc(C2OC(=O)CC2C(=O)N2CCN(c3cc(Cl)ccc3C)CC2)cc1OC` (stereo not given), the viability was 96.8%.
Compound `CCc1cc2c(=O)c(-c3nc4ccccc4n3C)c(C(C)C)oc2c(CN2CCN(C)CC2)c1O` has a viability of 69.4%.
`CCCSc1nnc2c(n1)OC(c1cccn1C)N(C(C)=O)c1ccccc1-2` (stereo not given) gave a viability of 97.7%.
`CC(NC(=O)CSc1ncnc2nc[nH]c12)c1ccccc1` (stereo not given) showed a viability of 99.8%.
`Cc1ccc(-n2nnc3c(=O)n(CC(=O)NCc4ccco4)cnc32)cc1` showed a viability of 67.6%.
Work on `O=C(c1oc(=O)c2ccccc2c1-c1ccccc1)N1CCC(O)CC1` yielded a viability of 97.6%.
For `CC(CCCC(C)(C)O)NCCO` (stereo not given), the viability was 102%.
Work on `O=C(c1ccco1)N1CCN(c2nc3ccsc3c(=O)s2)CC1` yielded a viability of 97.1%.
